A number with no mark means an inactive call. Activity calls are given as the source filed them.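 Rule for the calls, unless noted: active = inhibition above 50%; inactive = the rest.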

The nature of the first assay: antimalarial activity against Dd2 strain (AID 2302;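 active = growth inhibition above 50% at the single 2 µM test dose, taken to imply half-maximal potency below 2 µM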;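 note: 0% = DMSO untreated growth and 100% = chloroquine plus artemisinin killed control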). The settings on record: P. falciparum Dd2 in RBCs, LDH growth readout, 72 h; at 2 µM; active compounds read high.
`O=C(Nc1ccc(-c2nc3ccccc3[nH]2)cc1)c1cncc(Br)c1`: the growth inhibition was 49%.
Consider `NCc1ccc(CNCc2ccc(-c3ccc(-c4nc5ccc(C(F)(F)F)cc5[nH]4)s3)cc2)cc1`, for which the growth inhibition was 92% (active).
Same read-out and setting: the result for `O=C(Nc1cccc(CN2CCN(Cc3ccc(O)cc3)CC2)c1)c1cccc(C(F)(F)F)c1` reads 15%; that for `O=C(Nc1ccc(C(F)(F)F)cc1)c1ccc(S(=O)(=O)NCC2CCCN(CC3CCCCC3)C2)cc1` (stereo not drawn), -6%.
The same measure, in the same setting: to `O=C(/C=C/c1ccc(Cl)c(Cl)c1)NCCCCCN1CCC(NC(=O)NC2CCCCCC2)CC1` belongs 41%.
In the case of `O=C(/C=C/c1ccc(Cl)cc1)NCCCCCN1CCCC(C(=O)Nc2ccc(Cl)c(Cl)c2)C1` (stereo not drawn), the growth inhibition was 3%.
On to `Cc1ccc2nc(C)cc(Nc3ccccc3O)c2c1`, for which the growth inhibition was 6%.
Still for that read-out and setting: the result for `COc1ccc(NC(=O)CSc2nc(-c3ccccc3Cl)ns2)cc1OC` reads 63% (active); that for `COc1c(Br)cc(Br)cc1C(C)=O`, -2%.
With `COc1cc2c(cc1OCCN1CCC(N)CC1)N(C(=O)/C=C/c1ccccc1Cl)CC2`, the growth inhibition was 18%.
Same read-out and setting: the result for `COc1ccccc1C(=O)Nc1cccc(N2CCC(NCc3ccc(-n4cccn4)cc3)CC2)c1` reads 30%; that for `CC(C)c1cc(Oc2c(I)cc(CCNCc3ccccc3)cc2I)ccc1O`, 54% (active).
The same measure, in the same setting: to `Cc1cc(Nc2cccc(Cl)c2)nc2ccc(NC(=O)c3ccc(=O)[nH]c3)cc12` belongs 23%; to `O=C(O)c1ccc2nc(-c3ccccn3)c(-c3ccccn3)nc2c1`, 18%; to `Cc1cc(NN=Cc2cccc([N+](=O)[O-])c2)c2ccc(F)cc2n1`, 98% (active).
The same measure, in the same setting: to `OC1(Cc2ccccc2)CCN(Cc2cccc(-c3c[nH]c4nc(NC5CCCC5)ncc34)c2)CC1` belongs 35%; to `COC(=O)c1noc(C)c1I`, 2%; to `CC(C)(CNCc1ccc(C(F)(F)F)cc1)c1nc(-c2ccc(Cl)c(O)c2)c(-c2ccncc2)[nH]1`, 98% (active).
In the case of `CC1=C(C(=O)Nc2ccc(Cl)cc2)C(c2ccncc2)n2nc(C(F)(F)F)nc2N1` (stereo not drawn), the growth inhibition was 49%.
On the same count and under the same terms, to `O=C(Cc1cccnc1)N(Cc1ccc(-c2ccc(CNCc3cccnc3)cn2)cc1)C1CCN(Cc2ccccc2)CC1` belongs 6%.
On the same count and under the same terms, to `CS(=O)(=O)c1ccccc1CNC(=O)c1ccc(-c2ccc(-c3nc4ccc(C(F)(F)F)cc4[nH]3)s2)cc1` belongs 76% (active); to `Cc1ccc(NC(=O)c2cccc(C#N)c2)cc1-c1ccc(C(=O)Nc2ccncc2)cc1`, 64% (active); to `O=C(/C=C/c1ccc(Cl)c(Cl)c1)NC1CCC(CN2CCC(c3nc4ncccc4[nH]3)CC2)CC1` (stereo not drawn), 2%.
Same read-out and setting: the result for `OC(CNCc1cccc(Oc2ccc(Cl)cc2)c1)c1cc(C(F)(F)F)cc(C(F)(F)F)c1` (stereo not drawn) reads 101% (active).
For `NC(=O)CCC(NC(=O)CNC(=O)Nc1cccc(C(F)(F)F)c1)C(=O)O` (stereo not drawn), the growth inhibition is 93% (active).
Still for that read-out and setting: the result for `CS(=O)(=O)c1ccc(CNCc2ccc(-c3ccc(-c4nc5ccc(C(F)(F)F)cc5[nH]4)cc3)cc2)cc1` reads 82% (active); that for `O=C(Nc1ccc(Br)cc1)N(CCN1CCOCC1)CC(O)COc1ccc(Cl)c(F)c1` (stereo not drawn), 30%; that for `COc1ccc(Nc2ncc3c(-c4cccc(NC(=O)Cc5ccncc5)c4)c[nH]c3n2)cc1OC`, 87% (active).
The same measure, in the same setting: the result for `CN(C)c1ccc(-c2ccc(C(=O)NC3CCN(Cc4ccc(C(C)(C)C)cc4)CC3)s2)cc1` reads 59% (active); that for `Cc1ccc(-c2cc(C(=O)Nc3ccc(S(=O)(=O)N4CCCCC4C)cc3)[nH]n2)c(O)c1` (stereo not drawn), 99% (active); that for `CCn1c2ccccc2c2cc(C=NNc3cc(C)nc4ccccc34)ccc21`, 97% (active).
On to `CC(=O)Nc1ncc(C(=O)Nc2cccc(-c3ccc(-c4nc5ccc(C(F)(F)F)cc5[nH]4)cc3)c2)s1`, for which the growth inhibition was 94% (active).
The same measure, in the same setting: to `Cc1nc2nc(N)nc(N)c2c(C)c1Cc1cccc(F)c1` belongs 1%.
The same measure, in the same setting: the result for `O=[N+]([O-])c1ccc(/C=N/Nc2cc(-c3ccccc3)nc3ccccc23)o1` reads 49%; that for `CC(=O)Nc1nc(C(=O)Nc2ccc(-c3ccc(-c4nc5ccccc5[nH]4)cc3)cc2)cs1`, 53% (active); that for `COc1cccc2cc(C(=O)N[C@@H](CC(C)C)C(=O)N[C@H](/C=N/N(C)C(=O)OC(C)(C)C)Cc3ccccc3)oc12`, 89% (active).
On the same count and under the same terms, the result for `Cc1cc(NN=Cc2ccc(Cl)cc2)c2cccc(C)c2n1` reads 47%; that for `Cc1onc(-c2ccccc2Cl)c1C(=O)Nc1cc(Cl)c(Cl)cc1Cl`, 57% (active).
For `Cc1cccc2[nH]c(-c3ccc(-c4ccc(CN5CCC(CCN6CCCCC6)CC5)cc4)cc3)nc12`, the growth inhibition was 100% (active).

A short description of another assay: human hepatoma cell viability loss – ATP luminescence, cytotoxicity control for P. falciparum antimalarial project, primary screen (AID 2303).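 Note: 0% = DMSO wells and 100% = digitonin-killed cells.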 The settings on record: HepG2 viability, 24-48 h, at 10 µM, active compounds read high.
On to `O=C(Nc1ccc(-c2nc3ccccc3[nH]2)cc1)c1cncc(Br)c1`, for which the inhibition was 35%.
Still for that read-out and setting: to `NCc1ccc(CNCc2ccc(-c3ccc(-c4nc5ccc(C(F)(F)F)cc5[nH]4)s3)cc2)cc1` belongs 34%.
On the same count and under the same terms, the result for `O=C(Nc1cccc(CN2CCN(Cc3ccc(O)cc3)CC2)c1)c1cccc(C(F)(F)F)c1` reads 21%.
On the same count and under the same terms, to `O=C(Nc1ccc(C(F)(F)F)cc1)c1ccc(S(=O)(=O)NCC2CCCN(CC3CCCCC3)C2)cc1` (stereo not drawn) belongs 44%.
In the case of `O=C(/C=C/c1ccc(Cl)c(Cl)c1)NCCCCCN1CCC(NC(=O)NC2CCCCCC2)CC1`, the inhibition was 15%.
As to `O=C(/C=C/c1ccc(Cl)cc1)NCCCCCN1CCCC(C(=O)Nc2ccc(Cl)c(Cl)c2)C1` (stereo not drawn), the inhibition was 27%.
The same measure, in the same setting: the result for `Cc1ccc2nc(C)cc(Nc3ccccc3O)c2c1` reads 0%.
Take `COc1ccc(NC(=O)CSc2nc(-c3ccccc3Cl)ns2)cc1OC`: the inhibition is -1%.
On to `COc1c(Br)cc(Br)cc1C(C)=O`, for which the inhibition was 3%.
Still for that read-out and setting: the result for `COc1cc2c(cc1OCCN1CCC(N)CC1)N(C(=O)/C=C/c1ccccc1Cl)CC2` reads 19%; that for `COc1ccccc1C(=O)Nc1cccc(N2CCC(NCc3ccc(-n4cccn4)cc3)CC2)c1`, 9%.
On the same count and under the same terms, the result for `CC(C)c1cc(Oc2c(I)cc(CCNCc3ccccc3)cc2I)ccc1O` reads 42%.
Still for that read-out and setting: the result for `Cc1cc(Nc2cccc(Cl)c2)nc2ccc(NC(=O)c3ccc(=O)[nH]c3)cc12` reads 12%; that for `O=C(O)c1ccc2nc(-c3ccccn3)c(-c3ccccn3)nc2c1`, 3%.
Take `Cc1cc(NN=Cc2cccc([N+](=O)[O-])c2)c2ccc(F)cc2n1`: the inhibition is -18%.
On the same count and under the same terms, the result for `OC1(Cc2ccccc2)CCN(Cc2cccc(-c3c[nH]c4nc(NC5CCCC5)ncc34)c2)CC1` reads 45%.
As for `COC(=O)c1noc(C)c1I`, the inhibition is 5%.
Turning to `CC(C)(CNCc1ccc(C(F)(F)F)cc1)c1nc(-c2ccc(Cl)c(O)c2)c(-c2ccncc2)[nH]1`, the inhibition is 42%.
`CC1=C(C(=O)Nc2ccc(Cl)cc2)C(c2ccncc2)n2nc(C(F)(F)F)nc2N1` (stereo not drawn): the inhibition is 25%.
As for `O=C(Cc1cccnc1)N(Cc1ccc(-c2ccc(CNCc3cccnc3)cn2)cc1)C1CCN(Cc2ccccc2)CC1`, the inhibition was 8%.
On the same count and under the same terms, the result for `CS(=O)(=O)c1ccccc1CNC(=O)c1ccc(-c2ccc(-c3nc4ccc(C(F)(F)F)cc4[nH]3)s2)cc1` reads 90% (active).
Consider `Cc1ccc(NC(=O)c2cccc(C#N)c2)cc1-c1ccc(C(=O)Nc2ccncc2)cc1`, for which the inhibition is 38%.
Still for that read-out and setting: the result for `O=C(/C=C/c1ccc(Cl)c(Cl)c1)NC1CCC(CN2CCC(c3nc4ncccc4[nH]3)CC2)CC1` (stereo not drawn) reads 7%.
On the same count and under the same terms, to `OC(CNCc1cccc(Oc2ccc(Cl)cc2)c1)c1cc(C(F)(F)F)cc(C(F)(F)F)c1` (stereo not drawn) belongs -4%; to `NC(=O)CCC(NC(=O)CNC(=O)Nc1cccc(C(F)(F)F)c1)C(=O)O` (stereo not drawn), 1%; to `CS(=O)(=O)c1ccc(CNCc2ccc(-c3ccc(-c4nc5ccc(C(F)(F)F)cc5[nH]4)cc3)cc2)cc1`, 26%.
On the same count and under the same terms, to `O=C(Nc1ccc(Br)cc1)N(CCN1CCOCC1)CC(O)COc1ccc(Cl)c(F)c1` (stereo not drawn) belongs 3%.
Turning to `COc1ccc(Nc2ncc3c(-c4cccc(NC(=O)Cc5ccncc5)c4)c[nH]c3n2)cc1OC`, the inhibition was 23%.
Same read-out and setting: the result for `CN(C)c1ccc(-c2ccc(C(=O)NC3CCN(Cc4ccc(C(C)(C)C)cc4)CC3)s2)cc1` reads 35%; that for `Cc1ccc(-c2cc(C(=O)Nc3ccc(S(=O)(=O)N4CCCCC4C)cc3)[nH]n2)c(O)c1` (stereo not drawn), 37%.
Still for that read-out and setting: to `CCn1c2ccccc2c2cc(C=NNc3cc(C)nc4ccccc34)ccc21` belongs 19%.
For `CC(=O)Nc1ncc(C(=O)Nc2cccc(-c3ccc(-c4nc5ccc(C(F)(F)F)cc5[nH]4)cc3)c2)s1`, the inhibition was 83% (active).
Still for that read-out and setting: the result for `Cc1nc2nc(N)nc(N)c2c(C)c1Cc1cccc(F)c1` reads 65% (active); that for `O=[N+]([O-])c1ccc(/C=N/Nc2cc(-c3ccccc3)nc3ccccc23)o1`, 48%; that for `CC(=O)Nc1nc(C(=O)Nc2ccc(-c3ccc(-c4nc5ccccc5[nH]4)cc3)cc2)cs1`, 38%.
Still for that read-out and setting: to `COc1cccc2cc(C(=O)N[C@@H](CC(C)C)C(=O)N[C@H](/C=N/N(C)C(=O)OC(C)(C)C)Cc3ccccc3)oc12` belongs 5%; to `Cc1cc(NN=Cc2ccc(Cl)cc2)c2cccc(C)c2n1`, -1%; to `Cc1onc(-c2ccccc2Cl)c1C(=O)Nc1cc(Cl)c(Cl)cc1Cl`, 3%.
Take `Cc1cccc2[nH]c(-c3ccc(-c4ccc(CN5CCC(CCN6CCCCC6)CC5)cc4)cc3)nc12`: the inhibition is 99% (active).
